From PubChem BioAssay AID1259343 (VanderVen Lab, College of Veterinary Medicine, Cornell …, 2017)
Among all 6,200 compounds or so, about 2,900 (47%) were called active. Rule as the data show it: active = inhibition above about 50%; inactive = the rest. The set was probably picked from earlier hits. The list shows a part of the results.

Test: Mycobacterium tuberculosis growth inhibition, primary screen (AID 1259343)
Details: inhibition: at 10 µM, hits give high values; outcome: 10 uM

| SMILES | inhibition |
| --- | --- |
| COc1cccc(OC)c1OCCCOc1ccc(C)cc1Br | 87.8% (active) |
| C=CCN(CC(O)COc1ccccc1)CC1CC(c2ccccc2)=NO1 (stereo not given) | 20.8% (inactive) |
| Cc1cc(=O)[nH]c(-n2nc(C)cc2NC(=O)Cc2cccc3ccccc23)n1 | 102% (active) |
| CCCCCCn1c(N2CCN(c3ccccc3)CC2)nc2c1c(=O)n(C)c(=O)n2C | 81.9% (active) |
| CC(C)c1ccc2[nH]c3c(c2c1)CCC/C3=N\N=C/c1ccncc1 | 78.2% (active) |
| Oc1ccc2ccccc2c1C=NC1CC1 | 37.4% (inactive) |
| Ic1ccc(OCCCn2cnc3ccccc32)cc1 | 70.5% (active) |
| c1coc(-c2cc(CSc3nnc(Cc4cccs4)n3C3CC3)no2)c1 | -54.4% (inactive) |
| O=[N+]([O-])c1ccc(NN=CC2CCCCC2)cc1 | 97.8% (active) |
| CCc1noc(CSC2=Nc3ccccc3CS2)n1 | 23% (inactive) |
| Cc1ccc(-c2cc(C(=O)O)n[nH]2)s1 | 99.8% (active) |
| Cc1cc(OCC2CN(C(=O)c3ccc(C#N)cc3F)CCO2)ccc1Cl (stereo not given) | 5.04% (inactive) |
| O=S(=O)(CCCOc1ccc2c(c1)OCO2)NC1CCCCCC1 | 93% (active) |
| Cc1cc(N2CCNCC2)nc(-c2ccc(C(F)(F)F)cc2)n1 | 82% (active) |
| c1nc(N2CCCCC2)c2c3c(sc2n1)CCCC3 | 30% (inactive) |
| O=C(O)C1CCCN1S(=O)(=O)c1cccs1 (stereo not given) | -0.47% (inactive) |
| CS(=O)(=O)Nc1cc(Cl)ccc1Sc1ccc(F)cc1 | 76.2% (active) |
| CCOc1ccc(CSc2n[nH]c(-c3ccccn3)n2)nc1 | 99.6% (active) |
| COc1ccc(C(=O)COC(=O)c2ccccc2[N+](=O)[O-])cc1OC | -15.5% (inactive) |
| CC(C)CSc1nnc(Nc2ccc(C(C)C)cc2)s1 | 92.2% (active) |
| CCc1ccc(CNc2ccc(CNc3ncn[nH]3)cc2)cc1 | 91.1% (active) |
| O=c1c(Sc2ccc(Cl)cc2)c(O)c2c(n1-c1ccccc1)CCCC2 | 40.5% (inactive) |
| O=C(O)c1cn(Cc2ccc(F)cc2)nc1OCc1ccc(F)cc1 | 47.5% (inactive) |
| CC(=O)c1ccc(C(=O)N(C)C(C)c2ccc(Cl)cc2)s1 (stereo not given) | 25.1% (inactive) |
| CC(C)CCCC(C)Nc1ncnc2sccc12 (stereo not given) | 60.5% (active) |

| SMILES | inhibition |
| --- | --- |
| Cn1nc(C(C)(C)C)cc1NC(=O)c1ccc(C(F)(F)F)cc1 | 21.5% (inactive) |
| O=C(Nc1ccc(Oc2ccccc2F)cc1)C1CCN(C(=O)C#Cc2ccccc2)CC1 | 89.6% (active) |
| Cc1cc(CC(=O)NC2CC2c2ccc(Br)cc2)no1 (stereo not given) | 13.2% (inactive) |
| O=C(C=Cc1ccc(OC(F)F)cc1)c1ccc(O)cc1 | 81.8% (active) |
| Cc1cccc(OCC(O)Cn2cnc3ccc(Cl)cc3c2=O)c1 (stereo not given) | 86.5% (active) |
| O=C(Cn1nnc([N+](=O)[O-])n1)c1cccs1 | 98.8% (active) |
| CN(Cc1nnc(-c2ccc(F)cc2)o1)C1C2CCOC2C1(C)C (stereo not given) | 21.1% (inactive) |
| CCCn1nc(C)c(CNc2ccc(Br)cc2)c1C | 20% (inactive) |
| CCc1c(C)nc(-n2nc(C)cc2NC(=O)C23CC4CC(CC(C4)C2)C3)[nH]c1=O | -26.4% (inactive) |
| CNc1cnc(-c2ccc(O)cc2C)cn1 | 9.26% (inactive) |
| O=[N+]([O-])c1ccc(C=NNc2ccc(Cl)c(Cl)c2)o1 | 93.2% (active) |
| COc1ccc(-n2nnc3c(SCC(=O)Nc4ccccc4)ncnc32)cc1 | 68.2% (active) |
| O=C(c1ccc2c(c1)OCO2)C1CCCN(Cc2nc3ccccc3s2)C1 (stereo not given) | inactive |
| COc1cccc(-c2ccc(CNC(=O)c3n[nH]c(=O)[nH]3)cc2)c1 | 76.1% (active) |
| CCN(CC)c1ncnc(N2CCC(c3ccccc3)CC2)c1N | 56.1% (active) |
| CNS(=O)(=O)c1ccc2c(c1)CCN2C(=O)c1ccc(F)cc1F | 32% (inactive) |
| Cc1cc(Br)ccc1NCC(=O)N1CCCCC1 | 95.6% (active) |
| CCOc1ccc(OCCOc2ccc(Cl)cc2)cc1 | 93.8% (active) |
| Cc1cccc(-c2ccc(NC(=O)C3CCN(C(=O)c4nonc4C)CC3)cc2)c1 | 92.3% (active) |
| C#CCN(CC=C)Cc1nc(-c2ccc(OCC)cc2)oc1C | -15.4% (inactive) |
| COc1cc(C2=NC(=CC3=Cc4ccccc4OC3)C(=O)O2)cc(OC)c1OC | inactive |
| CC(NCc1cn(C)nc1-c1ccc(Oc2ccccc2)cc1)c1ccccc1 (stereo not given) | 70.8% (active) |
| Cc1ccn(C(=O)Cc2csc(-c3ccccn3)n2)c(=NC2CCCCC2)c1 | -7.81% (inactive) |
| COc1cc(OC)c(C2=CCN(C(=O)CC3CCCC3)CC2)c(OC)c1 | 5.97% (inactive) |
| Clc1ccccc1CSc1nnc(-c2ccc[nH]2)o1 | -6.43% (inactive) |

| SMILES | inhibition |
| --- | --- |
| Nc1scc(-c2ccc(Oc3ccccc3)cc2)[n+]1CCCS(=O)(=O)[O-] | 68.1% (active) |
| Cc1cc(=O)[nH]c(-n2nc(-c3cccs3)cc2NC(=O)C2CCCCC2)n1 | 100% (active) |
| Cc1ccc(S(=O)(=O)Nc2ccc(Br)cc2Br)c(C)c1 | 50.7% (active) |
| Cc1nn(-c2ccccc2)c2[nH]cc(C(=O)Nc3ccc(N(C)C)cc3)c(=O)c12 | 29% (inactive) |
| Cc1cnc(C)c(N2CCN(Cc3cc(C#CCO)cs3)CC2)n1 | 39% (inactive) |
| O=S(=O)(Nc1nc2ccccc2nc1Nc1ccccc1)c1ccc(Br)s1 | 80.6% (active) |
| O=c1c2c(nc3c(-c4cccc5ccccc45)c[nH]n13)CCC2 | 88.6% (active) |
| C(=NNc1ccc2ccccc2n1)c1ccccn1 | -19.7% (inactive) |
| CC(Oc1ccccc1)C(=O)Nn1cnc2c(cnn2-c2ccc(F)cc2)c1=O (stereo not given) | 70.4% (active) |
| CN(Cc1ccc(Br)s1)Cn1ncc2c([nH]c3ccccc32)c1=O | -13.5% (inactive) |
| CCc1ccc(Nc2nnc(SCC(N)=O)s2)cc1 | 36.7% (inactive) |
| CC(C)(C)C(=O)NC(=S)NC1=CC2N=C(c3ccncc3)OC2C=C1 (stereo not given) | 54.2% (active) |
| CC(C)N(CC(=O)N(CCc1c[nH]c2ccccc12)Cc1ccc(C(C)(C)C)cc1)CC(O)COCc1ccco1 (stereo not given) | 53.8% (active) |
| O=C(c1cc(F)cc(F)c1)N1CCOC(COc2cccc(C(F)(F)F)c2)C1 (stereo not given) | 84.5% (active) |
| C=CCNc1nc(-c2cc(F)ccc2F)cs1 | 45.9% (inactive) |
| CC(C)Cc1noc(CCCNC(=O)Nc2cccc(Cl)c2)n1 | 55.1% (active) |
| Cc1ccc(Cl)cc1N1CCN(C(=O)Nc2nncs2)CC1 | 2.42% (inactive) |
| CCCc1nc2c(c(=O)c3ccccc3n2C)c(=O)n1CCc1ccccc1 | -32.5% (inactive) |
| Cc1cc(C(=O)N2CCC(C(=O)Nc3ccc(Oc4ccccc4F)cc3)CC2)c(C)o1 | inactive |
| O=S(=O)(Nc1cc2c(cc1Cl)OCO2)c1ccc(Cl)s1 | 101% (active) |
| Clc1ccc(Cn2ncc3c(N4CCCC4)ncnc32)cc1 | 65.3% (active) |
| CCC(=O)N(Cc1ccco1)Cc1cc(NC(=O)c2ccccc2Cl)ccc1N(C)C1CCN(C)CC1 | 39.1% (inactive) |
| O=c1[nH]c(=O)n(CCC2=CCCCC2)c(O)c1C=C1C=CC=N1 | 89.4% (active) |
| NC(=S)c1cc2ccccc2oc1=O | 101% (active) |
| Cc1nc(N)sc1-c1ccc([N+](=O)[O-])o1 | -7.32% (inactive) |

| SMILES | inhibition |
| --- | --- |
| CSc1nc2cc(NC(=S)NC(=O)c3ccccc3)ccc2s1 | 91.3% (active) |
| N#Cc1ccc(CON=Cc2ccccc2OC(F)F)cc1 | 52.2% (active) |
| Cn1c(=O)oc2cc(NC(=O)C3CCCC(C(F)(F)F)C3)ccc21 (stereo not given) | -34.1% (inactive) |
| CN(Cc1cc(-c2ccncc2)no1)Cc1cc2ccccc2o1 | 23.3% (inactive) |
| O=C(NCCc1ccc(Cl)cc1)N1CCN(c2ccccc2)CC1 | 13.3% (inactive) |
| Cc1c(CN2CCCC(C(=O)Nc3cccc(-n4cccn4)c3)C2)[nH]c2ccccc12 (stereo not given) | 35.5% (inactive) |
| NC(=O)c1csc(C(=O)NC2CC2c2cccc(Cl)c2)c1 (stereo not given) | 27.2% (inactive) |
| Cc1cccc(C2CC(C(=O)N(C)Cc3ccco3)CN(Cc3cccc(F)c3)C2)c1 (stereo not given) | 54.6% (active) |
| O=C(Nc1nnc(C2CC(=O)N(c3ccccc3)C2)o1)C1=COCCO1 (stereo not given) | 93.6% (active) |
| N#Cc1ccc(C(=O)Nc2ccccc2N2CCCCCC2)cc1 | 39.7% (inactive) |
| Cc1[nH]n2c(=O)cc(C(C)C)nc2c1-c1ccccc1 | 100% (active) |
| Cc1ccc(C2=CCN(Cc3nc4ccsc4c(=O)[nH]3)CC2)cc1 | 94.7% (active) |
| CC(Cl)C(=O)N1CCC(Cc2ccc(C(F)(F)F)cc2)CC1 (stereo not given) | 90.3% (active) |
| CC(N=c1ccccn1C(=O)Nc1ccc(Cl)c(Cl)c1)c1ccco1 (stereo not given) | -3.96% (inactive) |
| CC(=O)NCCC1CCN(c2nncc(-c3ccc(Cl)cc3)n2)CC1 | 38% (inactive) |
| O=C1NC2(CCN(C(=O)Nc3ccc(C(F)(F)F)cc3)CC2)Nc2cc(Cl)ccc21 | -1.82% (inactive) |
| Cc1cc(Oc2ccc(C(=O)O)cn2)ccc1C(C)C | 59.3% (active) |
| Nc1cccc2c([N+](=O)[O-])cccc12 | 8.31% (inactive) |
| CC1CCc2c(sc3nc(C(C)C)nc(N4CCN(C(=O)Nc5c(Cl)cccc5Cl)CC4)c23)C1 (stereo not given) | 10.7% (inactive) |
| CC(C)c1cc(=O)[nH]c(-n2nc(-c3cccs3)cc2NC(=O)COc2ccccc2F)n1 | 100% (active) |
| Cc1cc(=O)[nH]c(-n2nc(-c3cccs3)cc2NC(=O)COc2ccccc2F)n1 | -30.7% (inactive) |
| CC(=O)O[C@@H]1C[C@@]2(C)[C@H](c3ccoc3)C[C@H]3O[C@]32[C@]2(C)C(=O)C(O)=C3C(C)(C)C(=O)C=C[C@]3(C)C12 (stereo not given in full) | 94.8% (active) |
| COc1cc(C)c(CN(C)C(=O)CCl)cc1OC | -15.9% (inactive) |
| Cc1[nH]ccc2c1[nH]c1cc(=O)ccc12 | 90.6% (active) |
| O=C(NN=CC=Cc1ccccc1)c1cc(C23CC4CC(CC(C4)C2)C3)[nH]n1 | 11.1% (inactive) |
